Measured values reported in paper PMC5540273 (PLoS ONE, 2017).

System: MKNK1
Conditions: concentration: 1 μM, replicates: in singlicate; n = 1
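Further: KINOMEscan kinase panel screen.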

| SMILES | %Inh |
| --- | --- |
| CN1CCN(Cc2ccc(NC(=O)Nc3ccc(N(C)c4ccnc(Nc5ccc(CS(C)(=O)=O)cc5)n4)cc3)cc2)CC1.Cl [GW827654] | 96.7% |
| COc1ccc(C)c(Nc2ccnc(Nc3ccc(-c4cnc[nH]4)cc3)n2)c1.Cl [GW784041] | 8% |
| Cc1ccc(NC(=O)c2ccnc(N3CCCCC3)c2)cc1-c1ccc(C(=O)NCC2CC2)cc1 [GW775610] | 0% |
| CC(C)NCC(Cc1ccccc1)NC(=O)c1cc(Br)c(-c2ccnc3[nH]ccc23)s1.Cl.Cl (stereo not shown) [GSK1383281] | 0% |
| N#Cc1cnc2cc(-c3cnc(CNCCN4CCOCC4)s3)ccc2c1Nc1ccc(Oc2ccccc2)cc1 [GW664114] | 6% |
| O=C1NC(=O)C(c2ccccc2Cl)=C1Nc1cccc(Cl)c1 [SB-342409] | 0% |
| COc1cc(Nc2ccnc3cc(-c4ccncc4)ccc23)cc(OC)c1OC.Cl [GW494610] | 28% |
| O=C(Nc1n[nH]c2nc(-c3cccc(O)c3)ccc12)C1CC1 [SB-711805] | 0% |
| COC(=O)Nc1nc2ccc(Oc3ccc(NC(=O)Nc4cc(C(F)(F)F)ccc4F)cc3)cc2[nH]1.Cl [GW654607] | 73% |
| Cc1ccc(O)cc1Nc1ccnc2ccc(C(C)(C)C)cc12 [GW856805] | 0% |
| O=C(Nc1n[nH]c2nc(-c3ccccc3)ccc12)C1CC1 [SB-708999] | 30% |
| Fc1cc(Cl)ccc1Nc1ccnc2cc(-c3ccc(CN4CCOCC4)o3)ccc12 [GW560109] | 13% |
| Cc1ccc(Nc2ccnc(Nc3ccc(C)c(F)c3)n2)cc1O.Cl [GW582868] | 0% |
